Screens as filed in PubChem BioAssay.
Most compounds without a hit are left out; they make up all but 1.8% or so of the library.
Vif-A3G inh = Vif-A3G binding inhibition; Potency, µM (titrated, usually from 46.1 µM), inactives show at the top dose activity, negative = active, usual class: inhibitors; AID 602310; 410,000 tested, 0.076% active; HeLa A3G-eYFP + Vif (tagged APOBEC3G with the HIV-1 protein that degrades it), YFP fluorescence, overnight; also: % is scaled to controls: 0 for no effect and ±100 for the full control effect; nearly all actives have a fitted effect of over 60% in size
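HeLa cells stably expressing Vif and C-terminally eYFP-tagged A3G, seeded overnight at 37 deg C, then exposed to compound by pintool overnight at 37 deg C. Rise in yellow fluorescence (Ex 488/Em 500-530, Acumen) marks blocked Vif-driven A3G degradation.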
TrxR1 substrate = is turned over as a substrate by rat TrxR1. O89049. purified TrxR1 substrate turnover, NADPH consumption readout. Potency, µM (highest dose often 114 µM), inactives show at the top dose activity change, negative = substrate turnover. 390,000 tested, 0.01% active. AID 588456; also: % is scaled to controls: 0 for no effect and ±100 for the full control effect; nearly all actives have a fitted effect of over 50% in size
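Rat TrxR1, dispensed at 90 nM, was prereduced with 400 uM NADPH (final) for 5 min at ~22 deg C, then incubated with compound 15 min before 400 uM selenite. A first-read NADPH fluorescence drop versus no-compound background flagged substrates.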
Vif-A3F inh = Vif-A3F binding inhibition; HeLa A3F-eYFP + Vif (tagged APOBEC3F with the HIV-1 protein that degrades it), YFP fluorescence increase; AID 602313; 390,000 tested, 0.2% active; Potency, µM (top dose mostly 46.1 µM), for the others: at the top dose activity, negative = active; also: % of control where 0% means no effect; nearly all actives have a fitted effect of over 65% in size
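Fluorescence increase (Ex 488/Em 500-530) after overnight compound treatment at 37 deg C flags inhibition of Vif-driven A3F-eYFP loss in stable HeLa A3F-eYFP/Vif cells seeded overnight beforehand.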
VDR inhibitor = blocks the human vitamin D receptor | 400,000 tested, 0.93% active | Potency, µM, without a hit: max response, negative = inhibition, hits mostly inhibitors | VDR-SRC2-3 peptide fluorescence polarization, 2 h; also: % is scaled to controls: 0 for no effect and ±100 for the full control effect
Target sequence (P11473 whole entry, looked up): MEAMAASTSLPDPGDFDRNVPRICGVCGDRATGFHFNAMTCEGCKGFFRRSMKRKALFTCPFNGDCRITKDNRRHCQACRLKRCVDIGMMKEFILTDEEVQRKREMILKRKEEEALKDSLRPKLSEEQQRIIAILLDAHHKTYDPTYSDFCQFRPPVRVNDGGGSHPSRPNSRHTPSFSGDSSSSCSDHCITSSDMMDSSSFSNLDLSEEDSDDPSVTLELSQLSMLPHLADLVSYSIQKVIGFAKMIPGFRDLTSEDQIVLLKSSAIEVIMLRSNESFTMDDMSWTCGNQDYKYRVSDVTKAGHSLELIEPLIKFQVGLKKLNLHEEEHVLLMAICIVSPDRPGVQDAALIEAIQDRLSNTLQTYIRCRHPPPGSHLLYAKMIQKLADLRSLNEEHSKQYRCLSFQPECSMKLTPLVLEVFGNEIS
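Compounds are added to VDR with labelled SRC2-3 coactivator peptide and held 2 h at room temperature. Inhibition of the VDR–peptide interaction is then read as a change in fluorescence polarization.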
rTrxR1 inhibitor = rat TrxR1 inhibition | 390,000 tested, 1% active | O89049 | Potency, µM (top dose mostly 114 µM), inactives show at the highest dose activity change, negative = inhibition, hits mostly inhibitors | recombinant rTrxR1, NADPH fluorescence consumption, selenite substrate; also: % is scaled to controls: 0 for no effect and ±100 for the full control effect; nearly all actives have a fitted effect of over 65% in size
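Rat TrxR1 (90 nM in the dispensed reagent) was pre-reduced with 400 uM NADPH for 5 min at room temperature, then incubated with compound for 15 min. After 400 uM selenite was added, NADPH fluorescence (Ex 340/Em 450 nm) was followed for 8 min.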
An asterisk follows results filed as active; ? = inconclusive; / = no result given; [ ] = remark or other dose. Calls follow the shape of the dose curve; as a rule, active = well fitted curve in the direction sought with a large enough effect; inconclusive = small, poorly fitted or top-dose-only effect, or another doubt; inactive = no such curve, though single readings can be large; an effect the other way counts as inactive or inconclusive. Potency is read from the fitted curve at half-maximal effect.

SMILES	Vif-A3G inh	TrxR1 substrate	Vif-A3F inh	VDR inhibitor	rTrxR1 inhibitor
CCOC(=O)C1=C(O)/C(=C\c2ccc(CNS(=O)(=O)c3ccc(Br)cc3)o2)N=C1C	0%	0%	2%	-21%	14µM*
COc1ccc(Br)cc1C1Nc2cccc3cccc(c23)N1	-4%	6%	0%	-13%	1%
O=C(NC(=S)Nc1ccc(Cl)c(C(=O)O)c1)c1cccc(COc2ccccc2)c1	-3%	-1%	1%	-16%	71µM*
CN(C)c1ccc(-c2cncnc2NCCN2CCOCC2)cc1	/	/	/	40µM*	/
CCCN(C(=O)c1cc(-c2ccco2)nc2ccccc12)c1c(N)n(Cc2ccccc2)c(=O)[nH]c1=O	0%	2%	7%	-21%	28µM*
O=C(Nc1ccc(NC(=S)NC(=O)c2cccs2)cc1)c1ccccc1	-3%	2%	-9%	-13%	-21%
Oc1ccc(N=Cc2ccc(-c3cccs3)s2)cc1	?	732%	3%	79µM*	266%
COc1ccc2cc3cc(C(=O)NCCCN4CCC(C)CC4)oc3nc2c1	8%	700%	1%	-23%	50µM*
Cc1cc(C)c2[nH]c(=O)c(C(c3nnnn3C(C)(C)C)N3CCN(C(=O)c4ccco4)CC3)cc2c1 (centres undefined)	-8%	18%	-2%	-31%	16µM*
CCCc1cc(=O)oc2cc(OC(=O)CN3C(=O)NC4(CCCC4)C3=O)ccc12	2%	396%	-17%	?	79µM*
O=C(O)CCC(=O)c1cccc2ccccc12	0%	85%	-7%	-1%	33%
O=C(N/N=C/c1ccc([N+](=O)[O-])o1)c1ccc(NS(=O)(=O)c2cccs2)cc1	-19%	-3%	?	-5%	10µM*
COc1ccccc1/C=C/c1ccnc2ccccc12	?	4%	/	/	-10%[0.0914 µM]
CCCC1CCC(C2=N/C(=C\c3ccc(OC)c(OC)c3)C(=O)O2)CC1 (centres undefined)	0%	-8%	0%	5%	-13%
CC(=O)c1cccc(NC(=S)NC(=O)c2cncc(Br)c2)c1	-5%	-9%	1%	-14%	22µM*
CCc1nc(N2CCN(C(C)=O)CC2)c2c3c(sc2n1)CC(C(C)(C)C)CC3 (centres undefined)	0%	-7%	-20%	-28%	-8%
Cc1ccc(NC(=O)c2ccc(CNS(=O)(=O)c3ccc4c(c3)C(C)(C)C(=O)N4C)cc2)cc1F	0%	6%	2%	6%	14%
Cc1ccc(NC(=O)c2ccc(NCc3ccco3)c([N+](=O)[O-])c2)cc1Cl	?	-9%	8.9µM*	7%	-7%
c1ccc(CNc2ncnc3ccc(-c4cccnc4)cc23)cc1	/	/	/	28µM*	/
O=C1c2ccccc2-c2cccnc21	-7%	3%	1%	7%	-3%
Cc1ccc(/C=C/C(=O)OCC(=O)NCc2cccs2)o1	5%	-11%	-3%	-8%	56µM*
CN1CCN(c2cc(=O)n(Cc3ccc(F)cc3)c(=O)[nH]2)CC1	0%	1%[57.1 µM]	-10%	-5%	14µM*
CC(=O)OC1C=C[C@@H](OC(C)=O)C1 (some centres undefined)	/	/	/	0%	/
N#CC(C#N)=C1C=CC=CN1/C(=C\c1ccco1)C(=O)c1ccc(Br)cc1	-23%	-5%	?	10µM*	1.1µM*
Cc1ccc(C)c(NC(=O)CCCN2C(=O)C(c3ccccc3)Oc3cccnc32)c1 (centres undefined)	?	-3%	-4%	16%	9%
SMILES	Vif-A3G inh	TrxR1 substrate	Vif-A3F inh	VDR inhibitor	rTrxR1 inhibitor
O=C(NC(=S)Nc1cccc(Cl)c1N1CCCCC1)c1ccc2c(c1)OCCO2	-18%	0%	?	-5%	3%
C=C1NN(Cc2ccccc2)C(=O)N1c1ccc(OC)cc1	2%	-2%	/	/	10%
Cn1c(Cl)cnc1C1CC(=O)c2cc(Cl)ccc2O1 (centres undefined)	-11%	-4%	6%	79µM*	-29%
CN(Cc1ccc(Cl)cc1)C(=O)CCl	-1%	3%	-1%	-12%	6.3µM*
Cc1ccc(NC(=S)NNc2ccc(C(=O)O)cc2[N+](=O)[O-])cc1C	0%	11%[57.1 µM]	-4%	-22%	-5%[57.1 µM]
O=S(=O)(Cc1nnnn1-c1ccccc1)c1ccc(Cl)cc1	0%	1%	4%	-17%	-3%
N#Cc1c(N)n(CCNC(=O)c2ccc(Cl)cc2)c2nc3ccccc3nc12	-29%	48%	-20%	-16%	21%
CCn1cc(C(=O)NCc2ccc(C)o2)c2cc(OC)c(OC)cc2c1=O	-8%	-1%	-7%	-16%	22µM*
CC(C)Cc1nc(S(=O)(=O)c2ccc(Cl)cc2)c(N2CCOCC2)o1	-1%	2%	/	-12%	8.9µM*
O=C(CCCSc1ccccc1)Nc1nc(-c2ccco2)c(-c2ccco2)s1	1%	-2%	-4%	-19%	?
Cc1ccc(Nc2c3c(nc4nncn24)CCC3)cc1	/	5%	/	-1%	-2%
COC(=O)c1ccc(N)cc1O	0%	-2%	/	3%	1%
Cc1cccc(NC(=O)C2CC(=O)n3cnnc3S2)c1 (centres undefined)	2%	-3%	5%	1%	7.1µM*
C=CCN1C(=O)C2(NC(=O)c3ccccc3N2)c2ccccc21 (centres undefined)	?	33%[57.1 µM]	-3%	-4%	16%[57.1 µM]
Nc1c(C(=O)NCC2CCCO2)sc2nc3c(c(-c4ccco4)c12)CC/C3=C\c1ccco1 (centres undefined)	-2%	-14%	-5%	?	14µM*
COc1ccc(-c2ccc3c(c2)S(=O)(=O)c2cccc(C(=O)NCCOc4ccccc4)c2C3=O)cc1OC	11µM*	-17%	?	-4%	-57%
CCS(=O)(=O)c1ncc(N(Cc2ccccc2)Cc2ccco2)c(C(=O)Nc2cccc(Cl)c2C)n1	3%	-4%	3%	-6%	17%
O=C(CN(CCc1ccccc1)C(=O)CNS(=O)(=O)c1ccccc1)NCc1ccco1	1%	5%[57.1 µM]	1%	-21%	-56%
Cc1ccc(C(=O)Nc2nc(=O)n(C(=O)c3ccccc3Cl)s2)cc1	-1%	4%[57.1 µM]	3%	18µM*	3%[57.1 µM]
Cc1sc(NC(=O)c2ccccc2)c(C(=O)NC(C)C)c1C	0%	14%	-1%	-1%	12%
CCN(CC)c1ccc2cc(-c3nc(-c4ccc(Cl)cc4Cl)cs3)c(=O)oc2c1	-21%	-7%[57.1 µM]	7.1µM*	-5%	11%[57.1 µM]
CCOc1cccc(C2C=C(c3ccc4c(c3)OCO4)NC(c3ccc(Br)cc3)N2)c1O (centres undefined)	-10%	6%[0.0914 µM]	/	-21%	-10%
COCCNc1nc(-c2ccc(N(C)C)cc2)nc2ccccc12	/	/	/	79µM*	/
CSCC[C@H](NC(=O)[C@H](Cc1ccccc1)NC[C@@H](NC[C@@H](N)CS)C(C)C)C(=O)O	/	/	/	35µM*	/
O=C(CSc1nc2ccccc2c(=O)[nH]1)c1ccc(O)c(O)c1	-11%	-17%	8%	10%	50µM*
Cc1ccc(CC(=O)NCCCc2ccccc2)cc1	0%	0%	6%	12%	3%
COc1ccc(C2C=C(c3ccc(Br)cc3)Nc3nc(N4C(=O)CCC4=O)nn32)cc1 (centres undefined)	2%	31%	-12%	1%	?
